PubChem BioAssay (NCATS)
Inconclusive results are not listed. A call without a number means that no potency is given here. Calls of active or inactive are those of the source. Unless noted, calls follow the shape of the dose curve; as a rule, active = well fitted curve in the direction sought with a large enough effect; inconclusive = small, poorly fitted or top-dose-only effect, or another doubt; inactive = no such curve, though single readings can be large; an effect the other way counts as inactive or inconclusive.

Experiments:
[1] = molecular target: Ubiquitin carboxyl-terminal hydrolase 1 (Homo sapiens) (UniProt O94782); assay: Inhibitors of USP1/UAF1: Pilot qHTS (AID 504865);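 also: rhodamine fluorescence freed from ubiquitin-rhodamine substrate followed over time; top concentration of the series differs between compounds; nearly all actives have a fitted effect of over 35% in size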
Summary of the method: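 USP1/UAF1 complex (1nM) preincubated with compound 15 min at room temperature, then Ub-Rho substrate (150nM final) added. Fluorescence read kinetically at 480/540 nm, 6 reads every 60 seconds. Buffer: 50mM HEPES pH 7.8, 0.5mM EDTA, 0.1 mg/ml BSA, 1mM TCEP, 0.01% Tween-20.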

[2] = S16 Schwann cell viability assay (CellTiter-Glo assay) (AID 624031); also: nearly all actives have a fitted effect of over 70% in size; also: potency is read from the fitted curve at half-maximal effect
Summary of the method: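 Native S16 rat Schwann cells in DMEM/10% FBS without phenol red were incubated overnight, then exposed to compounds for 24 h at 37 °C/5% CO2. Viability was read as ATP luminescence (CellTiter-Glo), normalized to no-cell wells and DMSO (0%).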

[3] = S16 Schwann cell PMP22 intronic element firefly luciferase assay (AID 624032); also: nearly all actives have a fitted effect of over 30% in size; also: potency is read from the fitted curve at half-maximal effect
Summary of the method: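 Rat S16 Schwann cells stably carrying firefly luciferase driven by a PMP22 intronic element, in 10% FBS, treated 24 h at 37 C. ONE-Glo luminescence normalized to PTC124 control and DMSO (0%); curves classed by r2, magnitude and activity.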

[4] = S16 Schwann cell PMP22 intronic element beta-lactamase assay (AID 624044; calls by dose curve; also: nearly all actives have a fitted effect of over 15% in size); details: S16 rat Schwann cells, PMP22 element beta-lactamase FRET, 24 h; ratio activity, negative = inhibition: at 38.3 µM (top of the series)
Summary of the method: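 Beta-lactamase reporter under a PMP22 intronic regulatory element in stable S16 rat Schwann cells; 24 h compound exposure. 460 nm blue signal normalized between DMSO (0%) and potassium clavulanate, with 535 nm FRET tracking viability; curves classed by r2 and response.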

CP266 = assay: qHTS profiling for inhibitors of Plasmodium falciparum proliferation (AID 504749); also: nearly all actives have a fitted effect of over 60% in size; also: potency is read from the fitted curve at half-maximal effect; details: P. falciparum in erythrocytes, SYBR Green DNA, 72 h; series mostly up to 28.7 µM
Summary of the method: (§1)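 Each compound contacts P. falciparum-infected red blood cells for 72 h at 37 C; lysis buffer (Tris, EDTA, saponin, Triton X, SYBR Green I) is added and fluorescence measured next morning; values normalized to controls.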

W2 = assay: as above; details: P. falciparum in erythrocytes, SYBR Green DNA, 72 h; series mostly up to 28.7 µM
Summary of the method: as §1

[5] = molecular target: Cytochrome P450 3A4 (Homo sapiens) (UniProt P08684); assay: qHTS Assay for Inhibitors and Substrates of Cytochrome P450 3A4 (AID 884); also: nearly all actives have a fitted effect of over 50% in size
Summary of the method: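 Luminescent readout of luciferin produced by CYP3A4 (20 nM) dealkylation of Luciferin-PPXE, 25 uM (its KM). NADPH-driven reaction ran 60 min at RT after 10 min compound preincubation; data scaled to 57 uM ketoconazole as 100% inhibition.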

[6] = Confirmation and Secondary Assay for Modulators of Hemoglobin Beta Chain Splicing at IVS2 705 locus (AID 930);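 also: HeLa cells stably expressing the EGFP-705 splicing reporter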
Summary of the method: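 HeLa cells stably carrying EGFP interrupted by mutant beta-globin IVS2-705 intron (CMV-driven) were seeded at 500 cells/well, treated next day with compound for 2 days at 37C; corrected splicing restores EGFP, read as total peak GFP intensity per well.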

Ubiquitin carboxyl-terminal hydrolase 1 (Homo sapiens), sequence (O94782 whole entry, looked up): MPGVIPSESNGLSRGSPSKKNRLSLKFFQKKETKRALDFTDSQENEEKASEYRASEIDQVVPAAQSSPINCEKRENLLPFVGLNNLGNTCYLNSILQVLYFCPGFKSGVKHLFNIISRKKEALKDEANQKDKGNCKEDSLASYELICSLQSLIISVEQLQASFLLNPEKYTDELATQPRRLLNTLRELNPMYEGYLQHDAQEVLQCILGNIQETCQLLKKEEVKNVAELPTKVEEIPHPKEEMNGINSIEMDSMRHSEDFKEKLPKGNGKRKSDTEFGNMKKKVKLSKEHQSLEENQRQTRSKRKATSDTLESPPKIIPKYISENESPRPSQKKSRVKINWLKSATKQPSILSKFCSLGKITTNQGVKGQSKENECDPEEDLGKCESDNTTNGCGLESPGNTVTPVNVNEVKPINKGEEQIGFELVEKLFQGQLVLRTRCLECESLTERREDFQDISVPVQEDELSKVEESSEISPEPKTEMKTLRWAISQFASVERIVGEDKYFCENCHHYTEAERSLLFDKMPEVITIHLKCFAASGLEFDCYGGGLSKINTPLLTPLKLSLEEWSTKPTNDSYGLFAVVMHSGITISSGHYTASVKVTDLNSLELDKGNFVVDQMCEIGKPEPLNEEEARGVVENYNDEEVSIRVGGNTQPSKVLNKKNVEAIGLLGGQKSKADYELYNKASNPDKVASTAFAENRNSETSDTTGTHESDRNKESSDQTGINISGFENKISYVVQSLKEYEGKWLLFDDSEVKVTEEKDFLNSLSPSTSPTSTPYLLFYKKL
Cytochrome P450 3A4 (Homo sapiens), sequence (P08684 whole entry, looked up): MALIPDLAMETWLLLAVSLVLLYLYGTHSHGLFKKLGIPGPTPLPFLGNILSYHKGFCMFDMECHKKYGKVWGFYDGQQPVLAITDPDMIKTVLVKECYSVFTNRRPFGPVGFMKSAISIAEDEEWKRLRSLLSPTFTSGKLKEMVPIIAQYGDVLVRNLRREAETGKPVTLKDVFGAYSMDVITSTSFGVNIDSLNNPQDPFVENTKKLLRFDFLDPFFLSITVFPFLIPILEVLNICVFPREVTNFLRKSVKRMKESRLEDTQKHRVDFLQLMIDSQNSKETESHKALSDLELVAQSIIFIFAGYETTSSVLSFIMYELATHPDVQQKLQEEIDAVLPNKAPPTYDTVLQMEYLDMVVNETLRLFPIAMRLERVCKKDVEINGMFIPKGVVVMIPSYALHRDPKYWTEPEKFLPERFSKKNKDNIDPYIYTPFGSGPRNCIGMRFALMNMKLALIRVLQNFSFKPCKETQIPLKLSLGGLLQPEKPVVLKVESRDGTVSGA

Row | Compound | Potency [1] | Potency [2] | Potency [3] | Potency [4] | Potency (CP266) | Potency (W2) | Potency [5] | Potency [6] | ratio activity, negative = inhibition [4]
1 | Cc1onc(-c2c(F)cccc2Cl)c1C(=O)NC1C(=O)N2C1SC(C)(C)C2C(=O)O (centres undefined) | inactive | inactive | inactive | inactive | inactive | inactive |  |  | 
2 | NC(=O)NC(CCC(=O)O)C(=O)O (centres undefined) | inactive | inactive | inactive | inactive | inactive | inactive |  |  | 
3 | CC(CCC(=O)O)C1CCC2C3C(=O)C[C@@H]4CC(=O)CC[C@@]4(C)C3CC(=O)[C@]12C (some centres undefined) | inactive | inactive | inactive | inactive | inactive |  | inactive | inactive | 
4 | CC(=O)N1CC(O)CC1C(=O)O (centres undefined) | inactive | inactive | inactive | inactive | inactive | inactive |  |  | 
5 | O=C(O)c1ccc(N[C@@H]2OC[C@@H](O)[C@@H](O)[C@@H]2O)cc1 | inactive | inactive | inactive |  |  | inactive |  |  | 
6 | CN(C)CC/C=C1\c2ccccc2COc2ccc(CC(=O)O)cc21 | inactive | inactive | inactive | inactive | inactive |  |  |  | 
7 | NC(=O)OC[C@@H]1[C@H](NC(=O)/C(=N/OCC(=O)O)c2csc(N)n2)C(=O)N1S(=O)(=O)O | inactive | inactive | inactive | inactive | inactive |  |  |  | 
8 | CC1(C)CC1C(=O)N/C(=C/CCCCSCC(N)C(=O)O)C(=O)O (centres undefined) | inactive | inactive | inactive |  | inactive | inactive |  |  | 
9 | NC(=O)c1ncn(C2OC(CO)C(O)C2O)c1N (centres undefined) | inactive | inactive | inactive | inactive | inactive | inactive | inactive | inactive | 
10 | CNC1C(O)C(OC2C(NC(=O)C(O)CN)CC(N)C(OC3OC(CN)C(O)C(O)C3O)C2O)OCC1(C)O (centres undefined) | inactive | inactive | inactive | inactive | inactive | inactive |  |  | 
11 | COc1cc2c(cc1O)CCN[C@@]21CS[C@H]2c3c(OC(C)=O)c(C)c4c(c3C(COC1=O)N1C2C2c3c(cc(C)c(OC)c3O)CC([C@@H]1O)N2C)OCO4 (some centres undefined) |  | inactive | inactive |  | 0.0015 µM (active) | 0.0004 µM (active) |  |  | 
12 | CO[C@H]1C[C@@H]2CC[C@@H](C)[C@@](O)(O2)C(=O)C(=O)N2CCCC[C@H]2C(=O)O[C@H]([C@H](C)C[C@@H]2CC[C@@H](O)[C@H](OC)C2)CC(=O)[C@H](C)/C=C(\C)[C@@H](O)[C@@H](OC)C(=O)[C@H](C)C[C@H](C)/C=C/C=C/C=C/1C |  |  | inactive | inactive |  | 1.2 µM (active) |  |  | 
13 | NC(=O)C1CC2(NC(=O)NC2=O)c2cc(F)ccc2O1 (centres undefined) | inactive | inactive |  |  | inactive | inactive |  |  | 
14 | CC[C@H](C)[C@H]1O[C@]2(CC[C@@H]1C)C[C@@H]1C[C@@H](C/C=C(\C)[C@H](O[C@@H]3C[C@H](OC)[C@H](O[C@@H]4C[C@H](OC)[C@@H](O)[C@H](C)O4)[C@H](C)O3)[C@@H](C)/C=C/C=C3\CO[C@@H]4[C@H](O)C(C)=C[C@@H](C(=O)O1)[C@]34O)O2 |  | 12.8 µM (active) | 9.07 µM (active) |  |  | 1.69 µM (active) |  |  | 
15 | C[n+]1c2cc(N)ccc2cc2ccc(N)cc21 |  | inactive |  | inactive | 1.35 µM (active) | 0.757 µM (active) |  |  | 
16 | NCCCCC(N)C(=O)O (centres undefined) | inactive | inactive | inactive | inactive | inactive | inactive |  |  | 
17 | CCCCC(=O)O[C@]1(C(=O)CO)CCC2C3CCC4=CC(=O)CCC4(C)C3C(O)CC21C (some centres undefined) |  | inactive | inactive |  | inactive |  |  |  | -11.9% (active)
18 | CO/N=C(/C(=O)N[C@@H]1C(=O)N2C(C(=O)O)=C(CSc3cnns3)CS[C@H]12)c1csc(N)n1 | inactive |  | inactive | inactive |  | inactive |  |  | 
19 | CCN(CC)CC(=O)Nc1c(C)cc(C)cc1C | inactive |  | inactive | inactive | inactive |  |  |  | 
20 | CC(=O)OCC(=O)[C@@]1(O)CCC2C3C[C@H](C)C4=CC(=O)C=CC4(C)C3C(O)CC21C (some centres undefined) | inactive | inactive | inactive | inactive | inactive | inactive |  |  | 
21 | CC1C(=O)C(=O)C=CN1C (centres undefined) | inactive | inactive | inactive |  | inactive | inactive |  |  | 
22 | Nc1nc(F)nc2c1ncn2[C@@H]1O[C@H](CO)[C@@H](O)[C@H]1O | inactive | inactive | inactive | inactive | inactive | inactive |  |  | 
23 | CO/N=C(/C(=O)N[C@@H]1C(=O)N2C(C(=O)O)=C(CSC(=O)c3ccco3)CSC12)c1csc(N)n1 (some centres undefined) | inactive | inactive | inactive | inactive | inactive | inactive |  |  | 
24 | OCC(CO)NC1C[C@](O)(CO)[C@@H](O)[C@H](O)[C@H]1O (some centres undefined) | inactive | inactive |  | inactive |  | inactive |  |  | 
25 | CN1[C@@H]2CC[C@@H]1CC(OC(=O)[C@H](CO)c1ccccc1)C2 (some centres undefined) |  | inactive | inactive | inactive | inactive | inactive |  |  | 
26 | C[C@]12C=CC(=O)N[C@@H]1CC[C@@H]1C2CC[C@]2(C)C(C(=O)Nc3cc(C(F)(F)F)ccc3C(F)(F)F)CC[C@@H]12 (some centres undefined) |  |  |  | inactive | inactive | 1.51 µM (active) |  |  | 
